Screens deposited in PubChem BioAssay by National Center for Advancing Translational Sciences (NCATS).
Shown are actives, neighbours in structure and some others; about 19% of the full set was active somewhere.
DT40 TDP1 no CPT: qHTS for Inhibitors of human tyrosyl-DNA phosphodiesterase 1 (TDP1): qHTS in cells in absence of CPT. DT40 Tdp1-/- hTDP1 cells, no CPT, ATP luminescence, 48 h. Potency, µM (highest dose often 46.2 µM), most hits filed as inhibitors. 15% of 420,000 active. AID 686978, 2013; also: nearly all actives have a fitted effect of over 55% in size
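Compound effects on proliferation are scored in DT40 Tdp1-/-;hTDP1 cells in the absence of CPT. ATP levels (CellTiter-Glo luminescence) are recorded after a ≥48 hr, 37 °C incubation.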
HT1080 IDH1KD tx: HT-1080 IDH1 knockdown cell toxicity (counter line); HT-1080 IDH1 knockdown viability, ATP luminescence, 48 h; Potency, µM (highest dose often 46.1 µM), hits mostly cytotoxic; 2% of 360,000 active
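HT-1080-IDH1KD cells (IDH1 knocked down), 750/well in RPMI with 5% FBS, treated with compound 48 h at 37 degrees C. Viability by CellTiter-Glo luminescence, normalised to DMSO and no-cell wells; concentration-response curves classed.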
DT40 TDP1 CPT: growth inhibition of DT40 Tdp1-/-;hTDP1 cells with camptothecin (screen for TDP1 inhibitors). Potency, µM (highest dose often 46.2 µM), most hits filed as inhibitors. AID 686979. 12% of 420,000 active. chicken DT40 Tdp1-/-;hTDP1 cells + 20 nM CPT, ATP luminescence, 48 h; also: nearly all actives have a fitted effect of over 55% in size
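Chicken DT40 Tdp1-/- cells stably complemented with human TDP1 were seeded at 400 cells/well in medium containing 20 nM camptothecin, exposed to pin-transferred compounds, and grown at 37 °C for at least 48 hr. Viability was read as ATP luminescence.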
IL1B secr inh: blocks inflammasome-driven IL-1 beta release. 4.7% of 360,000 active. THP-1 LPS/ATP IL-1B secretion, AlphaLISA, 16 h; stronger effect = lower value. activity change, % at 57.5 µM; in the data active = activity change below about -50%; inconclusive = mostly about -30% to -49%
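Secreted IL-1B measured by AlphaLISA bead assay after 16 h compound exposure of THP-1 cells; compounds (final up to 57.5 uM) added 1 h before LPS (250 ng/mL) and ATP (1.25 mM) stimulation; lower signal means less secretion.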
HT1080NT lethal: kills 2HG-producing HT-1080-NT fibrosarcoma cells; 1.6% of 360,000 active; HT-1080-NT fibrosarcoma viability, CellTiter-Glo ATP luminescence, 48 h; Potency, µM (doses to about 46.1 µM), most hits filed as cytotoxic; AID 686970;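 also: NT is the 2HG producing partner of a matched IDH1 knockdown line; nearly all actives have a fitted effect of over 55% in size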
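Luminescent CellTiter-Glo readout after 48 hours of compound exposure at 37 degrees C defined viability of HT-1080-NT cells. Activity was normalized to DMSO wells and cell-free media wells; concentration-response curves were fitted and assigned curve classes.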
ELG1 DNA repair: blocks ELG1-dependent DNA repair in HEK293T cells | 2.3% of 330,000 active | HEK293T ELG1-luciferase reporter, luminescence, 16 h; DNA damage induced by 5-fluorouridine | AID 504467 | Potency, µM (top dose mostly 46.1 µM), hits mostly inhibitors; also: nearly all actives have a fitted effect of over 55% in size
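5-Fluorouridine DNA damage + compound/DMSO, 2,000 cells/well, 16 h, 37 °C/5% CO2. ONE-Glo, 30 min RT, luminescence. Readout = decrease in reporter signal.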
A number is an active result; . = inactive; ? = inconclusive; / = not tested or not shown; [ ] = dose if it differs, or a comment. Unless noted, calls follow the shape of the dose curve; as a rule, active = well fitted curve in the direction sought with a large enough effect; inconclusive = small, poorly fitted or top-dose-only effect, or another doubt; inactive = no such curve, though single readings can be large; an effect the other way counts as inactive or inconclusive.

SMILES	DT40 TDP1 no CPT	HT1080 IDH1KD tx	DT40 TDP1 CPT	IL1B secr inh	HT1080NT lethal	ELG1 DNA repair
COC(=O)c1scc(-c2ccc(C)cc2)c1S(=O)(=O)N1CCN(c2ccccc2F)CC1	18µM	/	13µM	/	/	/
CC(NC(=O)COC(=O)C1CCCCC1)c1ccccc1 (stereo not drawn)	.	.	.	.	.	.
CCc1nc2c(OCc3ccc(F)c(F)c3)cccn2c1N(C)C(=O)c1cccs1	23.1µM	.	?	.	.	/
CCOc1ccc(CCNc2ncnc3onc(C)c23)cc1OCC	2.1µM	/	2.9µM	/	/	/
O=C(COC(=O)C1=NN(c2ccccc2)C(=O)CC1)Nc1nc(-c2ccc(F)cc2)cs1	.	.	?	.	.	?
CCOC(=O)N1CCc2c(sc(NCc3sccc3C)c2C(=O)Nc2cc(Cl)ccc2OC)C1	?	/	.	/	/	/
COc1ccccc1CCNC(=O)C(C)Sc1nc(-c2ccccc2)cc(C(F)(F)F)n1 (stereo not drawn)	14.6µM	/	16.4µM	/	/	/
Cc1oc2c(c1C(=O)Nc1cccc(Br)c1)C1=NCCN1C=N2	.	/	.	/	/	/
O=C(NCc1ccccc1)/C(=C\c1cccc([N+](=O)[O-])c1)NC(=O)c1ccco1	.	.	.	.	.	/
Cc1ccc(NC(=O)CSc2nc3c(oc4ccccc43)c(=O)n2Cc2ccco2)cc1F	.	/	.	/	/	/
Cc1cc(C)cc(NC(=O)c2cccc(C(=O)Nc3cc(C)cc(C)c3)c2)c1	.	/	?	/	/	/
Cc1cccc(NC(=O)CNC(=O)COc2cc(F)ccc2[N+](=O)[O-])c1C	?	.	?	.	.	.
Cc1cc(C)c2c(CC(=O)Nc3ccc(S(=O)(=O)N4CCCCC4)cc3)coc2c1	10µM	/	21µM	/	/	/
O=C(Nc1cc(S(=O)(=O)N2CCOCC2)ccc1N1CCCCC1)c1ccc(Cl)cc1	13µM	.	18µM	.	.	.
CC(=O)Nc1ccc(NC(=O)c2cc(S(=O)(=O)N3CCCCC3)ccc2N2CCOCC2)cc1	.	.	.	.	.	/
CCOC(=O)c1ccc(CN(Cc2ccc(F)cc2)S(=O)(=O)c2ccc(F)c(C(=O)Nc3cc(Cl)ccc3OC)c2)cc1	.	/	.	/	/	/
COc1ccc(/C=N/Nc2nnc(C)n2N)cc1OC	.	?	.	.	?	.
CCc1ccc(S(=O)(=O)c2nnn3c2nc(N2CCCC(C)C2)c2cc(Cl)ccc23)cc1 (stereo not drawn)	7.3µM	/	?	/	/	/
COC(=O)[C@H](Cc1c[nH]c2ccccc12)NC(=O)NCc1ccc(OC)cc1	.	.	.	.	.	.
CCOCCCN(Cc1cc2cc(C)cc(C)c2[nH]c1=O)C(=O)N(CC)CC	16µM	.	15µM	.	.	.
Cc1cc(-n2c(C)cc(C(=O)CSc3nc4ccccc4c(=O)n3Cc3ccco3)c2C)no1	21µM	.	23µM	.	.	.
OC(c1ccc(F)cc1)c1nc(-c2cccs2)cs1 (stereo not drawn)	?	.	.	.	.	/
CCc1nc2ccc(C(=O)NCc3ccccc3OC)cn2c1N(CC)CCOC	16µM	.	16µM	.	.	/
Cc1c(C(=O)N(C)Cc2cccc(F)c2)oc2c(Cl)cccc12	?	.	?	.	.	.
COc1ccc(C2=NS(=O)(=O)N(C)C(C(=O)Nc3ccc(C(C)=O)cc3)=C2)cc1OC	12µM	.	18µM	-97	.	.
SMILES	DT40 TDP1 no CPT	HT1080 IDH1KD tx	DT40 TDP1 CPT	IL1B secr inh	HT1080NT lethal	ELG1 DNA repair
CC(=O)Oc1ccc2oc(=O)c3c(c2c1)CCCN3C(=O)CN1CCN(c2ncccn2)CC1	?	.	?	.	.	.
CC(NCC(O)COc1ccc2ccccc2c1)c1ccccc1 (stereo not drawn)	16µM	13µM	16µM	-94	18µM	.
Cc1ccc(-c2nc3ccc(C)cn3c2Cc2cccc(Cl)c2)cc1	?	?	?	.	?	/
CC(C)c1ccc(CNc2nc(-c3ccco3)nn2S(=O)(=O)c2ccccc2)cc1	?	/	23µM	/	/	/
O=C(Nc1ccc(OC(=O)c2ccccc2)c(-c2nc3ccccc3s2)c1)c1ccccc1	?	.	18.4µM	.	.	.
CCn1c(=O)cc(SCC(=O)N2CCN(c3ccccn3)CC2)c2ccccc21	?	.	.	.	.	.
Cc1ccn2cc(CNS(=O)(=O)c3ccc4ccccc4c3)nc2c1	?	.	.	.	.	.
Cc1cncn1CCc1nc2c3ccccc3nc(SCC(=O)Nc3cccc(Cl)c3)n2n1	7.31µM	.	18.4µM	-96.6	.	?
COc1ccc2ncccc2c1Cc1c(OC)ccc2ncccc12	13µM	.	14.6µM	-75.0	.	/
O=C(CSc1nnc(NCc2ccccc2)s1)NC1CCS(=O)(=O)C1 (stereo not drawn)	.	.	.	.	.	.
O=C(NNc1ccccc1)C(=O)NNc1ccccc1	?	1.2µM	.	.	.	/
Cc1cc(C)c2nc(N(CCN(C)C)C(=O)c3ccc4ccccc4c3)sc2c1	13µM	?	16.4µM	.	?	.
COc1ccc(S(=O)(=O)N(C)C[C@H]2Oc3ccc(NC(=O)Cc4ccccc4)cc3C(=O)N([C@H](C)CO)C[C@@H]2C)cc1	?	.	?	.	.	?
COc1ccccc1CNC(=O)C1CCN(S(=O)(=O)c2ccc(-n3cnnn3)cc2)CC1	.	.	.	.	.	.
Cc1cc(=O)[nH]c(N/N=C/c2ccccc2Cl)n1	?	.	.	.	.	?
CC(=O)Oc1c(Br)cc(N(C(C)=O)S(=O)(=O)c2ccccc2)c2ccccc12	6.5µM	?	?	.	?	23µM
CC(=O)c1cccc(-n2c(=O)c3c4c(sc3n(CC(=O)c3ccc(Cl)cc3)c2=O)CN(C(C)=O)CC4)c1	.	/	.	/	/	/
COc1ccc(NC(=O)/C=C/c2cc(OC)c(OC)c(OC)c2)cn1	.	.	.	.	.	.
CCCC(=O)Nc1nc2c(ncn2[C@@H]2O[C@H]3COP(=O)(O)O[C@@H]3[C@@H]2OC(=O)CCC)c(=O)[nH]1	.	/	.	/	/	/
Cc1ccc(CSc2nc3cccnc3n2Cc2nc(-c3ccccc3F)oc2C)cc1	3.7µM	/	4.6µM	/	/	/
O=S(=O)(Nc1ccc(F)cc1F)c1ccc(-n2cccn2)cc1	?	/	16µM	/	/	/
COc1ccccc1S(=O)(=O)Nc1cccc(S(=O)(=O)N2CCCC2)c1	.	.	.	.	.	.
CCN(CC)C(=O)Cn1cc(C(=O)C(=O)NCCCN2CCOCC2)c2ccccc21	.	.	.	.	.	.
